Data taken from the supplement of paper PMC12632987.

T1: USP38, Q8NB14
T1 chain: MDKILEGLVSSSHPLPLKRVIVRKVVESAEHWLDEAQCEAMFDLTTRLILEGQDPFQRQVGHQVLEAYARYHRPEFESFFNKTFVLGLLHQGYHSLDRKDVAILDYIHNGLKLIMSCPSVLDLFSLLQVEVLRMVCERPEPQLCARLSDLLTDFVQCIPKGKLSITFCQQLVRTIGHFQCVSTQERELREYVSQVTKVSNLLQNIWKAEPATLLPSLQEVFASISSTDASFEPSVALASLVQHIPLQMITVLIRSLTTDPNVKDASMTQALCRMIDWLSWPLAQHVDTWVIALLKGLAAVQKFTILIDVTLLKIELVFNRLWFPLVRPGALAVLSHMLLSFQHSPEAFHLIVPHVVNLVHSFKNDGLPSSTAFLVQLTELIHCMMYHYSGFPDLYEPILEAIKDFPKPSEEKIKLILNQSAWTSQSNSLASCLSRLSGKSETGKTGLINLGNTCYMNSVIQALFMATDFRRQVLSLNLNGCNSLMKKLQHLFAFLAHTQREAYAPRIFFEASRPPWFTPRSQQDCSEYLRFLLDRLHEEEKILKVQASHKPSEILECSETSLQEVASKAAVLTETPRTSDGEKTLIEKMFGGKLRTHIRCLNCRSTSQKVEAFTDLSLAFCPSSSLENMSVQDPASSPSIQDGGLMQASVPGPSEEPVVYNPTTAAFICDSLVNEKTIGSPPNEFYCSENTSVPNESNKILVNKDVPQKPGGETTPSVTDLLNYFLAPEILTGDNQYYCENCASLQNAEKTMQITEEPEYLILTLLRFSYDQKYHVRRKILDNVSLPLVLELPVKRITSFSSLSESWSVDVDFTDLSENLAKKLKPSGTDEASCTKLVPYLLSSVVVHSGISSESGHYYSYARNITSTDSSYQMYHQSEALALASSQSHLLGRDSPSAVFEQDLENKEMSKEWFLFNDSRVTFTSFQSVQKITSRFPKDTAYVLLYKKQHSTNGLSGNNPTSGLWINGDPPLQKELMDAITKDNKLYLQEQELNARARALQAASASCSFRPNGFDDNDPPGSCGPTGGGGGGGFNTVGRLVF

B1: usp_38_diff_out_13_93_76 (protein)
chain: TLEEKAEALLAEIRKRAEELLKELKKLAEEGKITIEEVLERSSKLFDEIAERTRAMVAELRAAGKEALAERVEKEVNEIILKATEGVGKILEFLAEKEAA
B2: usp_38_diff_out_13_93_74 (protein)
chain: DLEARVEALLAAQEAEADALAAELAARAAAGEITVEEILERSSALADRIAEETRRAVAELEAAGEAALARRLRERTAEILLRLTERVGAILEELAAREAA
B3: usp_38_diff_out_14_2_102 (protein)
chain: AEAEIEKATEETLAVLEEAIKKFEELEKEVEEDPSKAEEAFERILEEWDRAADAVGALARLLEAHPEVRETRKKAVAEVNEALTRLTEKATRALEKAAEA
B4: usp_38_diff_out_13_93_77 (protein)
chain: SLEEKAKALLAEIEARAKALLEELEELAERGEITIEEVLERSSALFDEIAAETRAMVAELEAAGKKALAEELKKKVNEIILDATEGIGKILERLAEREAA
B5: usp_38_diff_out_14_2_101 (protein)
chain: AEEEIKKKKEETLKKLEEGIERLKKLKEEVKKDPSLAEKARKEAFEIHDEVADKVGELHKLILKNPELKELNKKAIKEVNEKLTEFTEALLEALEEAAAA
B6: usp_38_diff_out_14_2_108 (protein)
chain: AADKIKAATDATLAALEAAIAKAKELKERVKKDPSLAEEARKELFEAWDAVGDKVGALAKLLEENKAERATNKKATAEVNKALTEYTKAVLEALEEIAKA
B7: usp_38_diff_out_14_2_107 (protein)
chain: AKEEIKKKTEETLKALDEAIKAAKKLKEEVKKDPSLAEKARKELFKLWDEVGDKVGELAKLLEENKEERETNKEAVEKVNEALTKFTKAVLEALEEIEKA
B8: usp_38_diff_out_13_93_72 (protein)
chain: SAEEEIEKILKEVEEEAEKELEELEKEVAAGRLTVEEVLRRAGELFSYIVKKHQEIEKIAKENGLEALLKEATEKVNELINKVTERVTAMLERVAARQLA
B9: usp_38_diff_out_13_93_75 (protein)
chain: SLEDEAAALLAEIRAEAEALAAELEALAEAGKITIEEVLERTSALVDRIAERTRAMVARLRAAGLEALARRLEEEVNRILLDLTERVGRILERLAEREAA
B10: usp_38_diff_out_13_93_70 (protein)
chain: SAEEKIKKLIEETKEKAKKKLEEMEEKVEAGELDVEEVLEEYSELMKYIVETHNEIEKLAKENGLEELLKEANKEFNELINETTEKVTEMLEKVAERQLA
B11: usp_38_diff_out_14_2_100 (protein)
chain: GEEELKAATDATLKTLDAAIKEAKELKKEVEEDPSKAEEARKRLFEAWDKAADAVGALAKLMEEHKELRELNKEAVEKVNKRITELTKVALEALELAAKA
B12: usp_38_diff_out_13_93_71 (protein)
chain: STEEEIERLVEEAEERARRELEEMREEVEAGKLNVEEVLERSSELFRWLVEKYNEIKKLAKEAGLEELLKEAEERFNELINKATEEVTEMLEKVAERELA
B13: usp_38_diff_out_14_2_105 (protein)
chain: GEEEIKKATDKTLKKLEEATKKFKELKEKVKKDPSLAEEARKEAFKAWDEAGDAVGALAKLIEENKEHRATNKEATEKVNKALTEYTKAVLELLEEIAEA
B14: usp_38_diff_out_14_2_104 (protein)
chain: AKATIEAATAAALKAIDDGKKRLEELTKKVKEDPSKAEEAREEILAVWDEVGDAVGALAATLRANPAERATNKAATAEVNKALTEFTKKALEALEVAEEA
B15: usp_38_diff_out_14_2_106 (protein)
chain: GEEEIKKATEETLKAIKEAIEKAKELKEKVKKDPSLAEEARKELFEAHDKVGDKVGALAKLIEEHKEYRETNKKAVKEVNEALKEYTEAVLELLEEIAEA
B16: usp_38_diff_out_13_93_73 (protein)
chain: DPAEELRREAEELIEELRRRTDELVARLEAGEITIEEALARFSELMDEAAERLRELIARAEALGLEALAREIRRRVLEAMVEATERLGAALERAAEREAA

Molecular target: T1, USP38, Q8NB14
Experiment: median log2 fold change of GCK-ALFA target abundance (FLAG IP / Myc IP barcode read proportion) (log2 ratio); each designed protein is fused to an ALFA-tag nanobody in HEK293 cells to bring the named protein to FLAG-tagged glucokinase (GCK); Myc marks an untargeted standard; higher = target protein stabilised (more abundant)
Settings: target protein: 3xFLAG-MCP-GCK-ALFA reporter; HEK293 landing pad (RPLP)
Procedure, shortened: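 HEK293 landing-pad cells received a recombined binder library fused to the ALFA nanobody and were induced with 2 μg mL^−1 doxycycline, then transfected with a plasmid encoding a FLAG-tagged target and a Myc-tagged standard. Lysates were collected after 48 h for anti-FLAG and anti-Myc immunoprecipitation, and the circular RNA barcodes were reverse transcribed, amplified and sequenced. Target abundance for each binder is the median log2 ratio of FLAG to Myc barcode read proportions. Barcodes had to reach a proportion of at least 10^−7 in both replicates, each binder needed at least 3 barcodes per replicate, a pseudocount of 10^−6 was applied, and the two replicates were pooled.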

| Binder | median log2 fold change |
| --- | --- |
| B1 | 0.124 |
| B2 | 0.136 |
| B3 | -0.0129 |
| B4 | -0.0527 |
| B5 | 0.0029 |
| B6 | -0.78 |
| B7 | -0.442 |
| B8 | -0.469 |
| B9 | 0.213 |
| B10 | -0.785 |
| B11 | -0.611 |
| B12 | -0.429 |
| B13 | -0.792 |
| B14 | 0.0445 |
| B15 | -0.23 |
| B16 | -0.395 |
